Source: PubChem BioAssay
Sampled rows, rich in hits. Any-hit rate of the full collection: about 22%.
Pf growth 48h: inhibits P. falciparum growth in the first generation, 48 h; P. falciparum luciferase growth in erythrocytes, 48 h; Potency, µM (series often up to 28.7 µM), for inactives: top-dose activity change, negative = inhibition, hits mostly inhibitors; hit rate 5.9% among 310,000; AID 504832; also: potency is read from the fitted curve at half-maximal effect; % is scaled to controls: 0 for no effect and ±100 for the full control effect
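Luciferase-expressing P. falciparum in infected erythrocytes (2% hematocrit, 0.1% parasitemia final) in RPMI 1640/0.5% Albumax were exposed to compound for 48 hours at 37 C, 5% CO2; growth read as luminescence.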
Shiga toxin inh: inhibitors of Shiga toxin in Vero cells | hit rate 9.2% among 290,000 | inhibition, % at 38.7 µM | Vero cells, Shiga toxin protein synthesis inhibition reporter; in the data active = inhibition mostly above about 28%, no sharp cut-off; inactive = mostly below about 43%; also: 0% is about no effect
LmPK inhibitor: inhibitors of Leishmania mexicana pyruvate kinase. purified LmPK, Kinase-Glo ATP luminescence, 1 h. hit rate 0.37% among 290,000. Q27686. Potency, µM (highest dose often 57.5 µM), without a hit: at the highest dose activity change, negative = inhibition, hits mostly inhibitors. AID 1721; also: potency is read from the fitted curve at half-maximal effect; % is scaled to controls: 0 for no effect and ±100 for the full control effect
Target sequence (Q27686 whole entry, looked up): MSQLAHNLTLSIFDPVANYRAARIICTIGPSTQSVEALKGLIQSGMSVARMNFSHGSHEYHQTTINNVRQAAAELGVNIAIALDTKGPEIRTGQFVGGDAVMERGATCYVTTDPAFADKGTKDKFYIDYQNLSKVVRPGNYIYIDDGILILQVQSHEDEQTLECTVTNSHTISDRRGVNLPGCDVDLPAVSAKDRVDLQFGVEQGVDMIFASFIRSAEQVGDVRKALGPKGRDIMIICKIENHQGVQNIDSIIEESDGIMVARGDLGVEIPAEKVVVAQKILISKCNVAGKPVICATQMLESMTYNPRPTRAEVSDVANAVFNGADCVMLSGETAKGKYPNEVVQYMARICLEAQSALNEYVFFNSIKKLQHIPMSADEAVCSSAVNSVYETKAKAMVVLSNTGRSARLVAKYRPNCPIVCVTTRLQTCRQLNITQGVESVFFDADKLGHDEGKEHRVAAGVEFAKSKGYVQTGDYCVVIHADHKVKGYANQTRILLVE
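Purified LmPK (0.1 nM) with 0.5 mM PEP and 0.1 mM ADP in imidazole buffer pH 7.2 with MgCl2/KCl, 1 h at room temperature. ATP formed was read by luciferase luminescence and normalized to no-enzyme and uninhibited controls.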
Cycloheximide cs: counter-screen hit for Shiga toxin inhibitors, cycloheximide; cell reporter, cycloheximide protein synthesis inhibition counterscreen; max response, %; hit rate 12% among 300,000; AID 2314; in the data active = max response mostly above about 13%, no sharp cut-off; inactive = mostly below about 14%; also: read at 38.3 µM for the half of the compounds with a filed dose; 0% is about no effect
Pf growth 96h: inhibits malaria parasite growth, 96 h. P. falciparum luciferase reporter growth, 96 h. Potency, µM (top dose mostly 28.7 µM), without a hit: at the highest dose activity change, negative = inhibition, most hits filed as inhibitors. hit rate 6.9% among 320,000; also: potency is read from the fitted curve at half-maximal effect; % is scaled to controls: 0 for no effect and ±100 for the full control effect
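P. falciparum expressing integrated firefly luciferase grown in erythrocytes (2% hematocrit, 0.05% parasitemia final) with compounds for 96 hours at 37 C, 5% CO2. Growth inhibition read as loss of luminescence after adding luciferase detection reagent.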
Starred values were filed as active, the others as inactive; ? = inconclusive; . = not tested or not shown; + = active, no number; [ ] = another dose, or the depositor's remark. Unless noted, calls follow the shape of the dose curve; as a rule, active = well fitted inhibition curve with a large enough effect; inconclusive = small, poorly fitted or top-dose-only effect, or another doubt; inactive = no such curve, though single readings can be large or run the other way.

SMILES | Pf growth 48h | Shiga toxin inh | LmPK inhibitor | Cycloheximide cs | Pf growth 96h
Nc1n[nH]c(N)c1N=Nc1ccccc1F | 20.5% | 24.2 | -4.5% | 16.9* | 0.0%
O=C(O)c1ccc(N/C(=N\S(=O)(=O)c2ccc(Cl)cc2)c2ccccc2)cc1 | 35.9% | 10.6 | -12.6% | -2.1 | ?
Cc1c(N2C(=O)c3ccc(Br)cc3C2=O)c(=O)n(-c2ccccc2)n1C | 12.7% | -11.0 | -0.4% | -3.0 | ?
COc1ccc(N2CCN(c3nc4c(c(=O)n(C)c(=O)n4C)n3Cc3ccccc3)CC2)cc1 | ? | 19.7 | -0.8% | -2.0 | .
CC(=O)c1cccc(NC(=O)c2cc3nc(C)cc(C)n3n2)c1 | 148.4% | 53.2* | -8.6% | 27.1* | .
O=C(NCCN1CCCCC1)c1ccc2c(c1)OCCO2 | 44.1% | 30.9 | -0.8% | 13.6* | .
O=C(Nc1nc(COc2ccccc2)cs1)c1ccccc1F | 41.7% | 14.5* | 1.0% | 23.6 | 72.8%
COc1ccc(CC(NC(C)=O)C(=O)NC2CCN(S(=O)(=O)c3cccc4ccccc34)CC2)cc1OC (stereo not drawn) | . | -1.3 | 0.7% | -2.4 | 13.1µM*
CCN(C(=O)COc1ccc(C)nc1[N+](=O)[O-])C1CCS(=O)(=O)C1 (stereo not drawn) | -0.5% | 19.0 | -2.0% | -4.9 | -19.1%
COc1ccc(OC)c(/C=N/NC(=O)c2cnccn2)c1 | -3.1% | 69.2* | -0.9% | 9.1 | 63.4%
Cc1cccc(NC(=O)CSc2nc3ccccc3c3nc(CCc4c(C)n[nH]c4C)nn23)c1 | 7.38µM* | -17.7 | -3.1% | -0.7 | 18.9%
CC(C)OC(=O)CCC1(C(=O)O)CCC(=O)NC1 (stereo not drawn) | 1.31µM* | -6.4 | -3.3% | -2.4 | .
Clc1ccc(Cn2cc(Br)cn2)cc1Cl | 1.4% | -7.2 | -10.0% | 2.3 | 33.8%
COc1ccc(CC(=O)OC(C)C(=O)NCc2ccc3c(c2)OCO3)cc1OC (stereo not drawn) | -13.8% | . | . | . | 7.6%
CCOc1ccccc1N(CC(=O)Nc1ccc(S(=O)(=O)N2CCOCC2)cc1)S(=O)(=O)c1ccc(Cl)cc1 | 18.1% | -8.8 | 1.0% | -4.9 | 42.3%
O=C(OCCOc1ccccc1Cl)c1ccc(-n2cnnn2)cc1 | 81.1% | 74.9 | 3.8% | 35.6* | 37.2%
Cn1c(SCC(=O)N2CCN(S(=O)(=O)c3ccccc3)CC2)nc2ccccc21 | ? | -17.9 | 0.9% | 9.5 | ?
COc1ccccc1NS(=O)(=O)c1cc(N2Cc3ccccc3C2=N)ccc1N1CCOCC1 | -27.9% | -16.4 | 2.0% | -1.7 | ?
CCOc1ccccc1NC(=O)CC1Nc2ccccc2NC1=O (stereo not drawn) | 2.33µM* | 13.5 | 0.2% | 5.1 | 3.29µM*
CCN(CC)S(=O)(=O)c1ccc(Cl)c(NC(=O)c2ccc(C#N)cc2)c1 | -18.2% | -6.5 | 2.7% | -2.2 | -7.3%
COC(=O)CN(c1ccc(C(C)C)cc1)S(=O)(=O)c1c(C)[nH]c(=O)[nH]c1=O | . | -21.8 | 0.2% | -3.6 | 9.28µM*
CCN1CCN(C(=O)c2ccc3c(Cl)c4c(nc3c2)CCCC4)CC1 | ? | -17.3 | 1.3% | 8.1 | -28.7%
Cn1ccnc1SCC(=O)Nc1cccc(S(=O)(=O)N2CCCCC2)c1 | ? | -17.9 | 2.2% | -2.0 | -31.4%[5.75 µM]
CCc1ccc(C)[n+](CC(=O)c2cccs2)c1 | 5.1% | -6.0 | 2.6% | -3.1 | -10.7%
O=S(=O)(CC(CN1CCCCC1)N1CCCCC1)c1ccccc1 (stereo not drawn) | -80.2% | 53.5 | 6.4% | 27.2* | ?
SMILES | Pf growth 48h | Shiga toxin inh | LmPK inhibitor | Cycloheximide cs | Pf growth 96h
COc1ccc(NC(=O)c2cc3n(n2)C(C(F)(F)F)CC(c2ccco2)N3)cc1 (stereo not drawn) | ? | -3.5 | 1.1% | 0.9 | 24.6%
Cc1nn(Cc2ccc(F)cc2)c2sc(C(=O)Nc3nccs3)cc12 | ? | -2.4 | 0.2% | -3.1 | ?
CN(C)S(=O)(=O)c1ccc(Cl)c(C(=O)NNC(=O)c2ccc3c(c2)OCO3)c1 | -12.6% | . | . | . | 1.5%
Cc1ccccc1CSCc1ccc(C(=O)NCCCN2CCOCC2)o1 | 18.4% | -6.7 | -1.1% | -3.7 | 0.0%
COc1ccc(CNC(=O)COC(=O)c2ccc(Br)cc2)cc1 | 24.2% | 14.6 | 4.8% | 3.0 | -11.2%
COc1ccc(N(C(=O)c2cnccn2)C(C(=O)NCc2ccccc2)c2ccc(O)cc2)cc1 (stereo not drawn) | 53.4% | 75.3* | -4.6% | 27.8* | 18.7%
O=C(CS(=O)(=O)c1ccccc1)c1ccc2c(c1)OCCO2 | 274.4% | 58.4* | 12.6µM* | 45.1* | ?
CCCCN(CCCC)CCNC(=O)c1ccc2nc(-c3ccccc3NC(C)=O)c(=O)[nH]c2c1 | 2.33µM* | -6.1 | -1.6% | 13.5 | 5.1%
O=C(NCCc1ccc(Cl)cc1)C1CCC(=O)N1Cc1ccccc1Cl (stereo not drawn) | 1.8% | -12.1 | 0.2% | -2.6 | 59.6%
O=C(N/N=C/c1cccnc1)c1ccc2c(c1)OCCO2 | 77.9% | 42.3* | -9.1% | 41.6* | 45.6%
Cc1ccc(C)c(OCc2cc(C(=O)NC3CCOC(C)(C)C3)no2)c1 (stereo not drawn) | -2.8% | 84.9* | 3.7% | 55.6* | 10.4µM*
CC(C)C(c1nnnn1Cc1ccccc1)N(CCCO)Cc1cc2cc3c(cc2[nH]c1=O)OCO3 (stereo not drawn) | 7.38µM* | -5.3 | 8.5% | -2.5 | 45.4%
CC(C)(C)c1ccc(C(=O)NNc2cc(N3CCCCC3)nc(N3CCCCC3)n2)cc1 | 2.62µM* | 16.2 | -0.5% | -2.0 | ?
NC(=O)C1CCN(C(=O)c2ccc(NS(=O)(=O)c3ccc(Br)s3)cc2)CC1 | 34.0% | . | . | . | 11.4%
COc1ccc(NC(C)=O)cc1S(=O)(=O)NC(Cc1ccccc1)C(=O)NCc1ccccc1C (stereo not drawn) | ? | 10.1 | 5.4% | 15.5* | ?
COc1cc(/C=C2\C(=N)N3N=CSC3=NC2=O)ccc1OS(=O)(=O)c1ccccc1[N+](=O)[O-] | -11.6% | 42.7 | -6.9% | 8.2 | 4.15µM*
NC(=S)NNC(=O)c1cccc(Br)c1 | -17.3% | -4.1 | 7.2% | 13.9 | 38.6%
COC(=O)CCCC(=O)N1CCC(CCC(=O)NCc2ccc(F)cc2)CC1 | -19.2% | -4.2 | 1.0% | -1.3 | 14.7µM*
O=C(Cc1ccccc1)NCC(=O)N1CCCCC1 | 17.5% | 1.7 | -6.0% | 21.4 | ?
Fc1ccc(-c2nn(-c3ccccc3)cc2CNCc2ccccc2)cc1 | ? | -4.9 | -0.1% | -3.4 | 15.9%
O=C(NCCCc1ccccc1)c1cc(COc2ccc(F)cc2Cl)on1 | 13.7% | -5.7 | -0.6% | -3.3 | -12.5%
CCOc1cc(/C=N\NC(=O)CN2CCOCC2)ccc1OCc1ccc(F)cc1 | 9.28µM* | -4.0 | 1.7% | -2.7 | 11.7µM*
O=C(CSc1ccccn1)NCc1ccc2c(c1)OCO2 | 65.0% | -7.6 | 5.2% | 11.8* | ?
CC(C)c1nc2cc(C(=O)N3CCNC(=O)C3c3cccc(F)c3)ccc2o1 (stereo not drawn) | -10.7% | 54.1 | -3.8% | 11.5* | 5.6%
N#Cc1ccccc1S(=O)(=O)Nc1ccc2c(c1)C(=O)OC2 | 21.3% | -10.1 | -0.7% | -1.1 | -25.9%
Cc1ccc2nc(N(CCCN(C)C)C(=O)c3sc4ccccc4c3Cl)sc2c1 | 32.8% | 18.0 | 2.2% | 22.4 | -15.1%
CCC(Sc1nc2sc(C(=O)OC)c(C)c2c(=O)n1N)C(=O)NCC1CCCO1 (stereo not drawn) | ? | -0.9 | 0.8% | -1.6 | 4.65µM*
Cc1cc(NC(=O)CCN2C(=O)/C(=C/c3ccccc3Cl)SC2=S)no1 | 2.9% | -10.3 | -4.3% | -0.6 | 37.9%
O=C(O)Cn1c(-c2ccccc2)nc2ccccc21 | 31.4% | 11.7 | 1.0% | -1.8 | -99.8%
